The values below come from PubChem BioAssay.

A short description of assay [1]: circadian clock period modulators, cell-based, LOPAC library, luminescence reporter (AID 2774).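 Also: values are relative to mean of DMSO wells on each plate.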 The following applies: circadian reporter cells, at 7 µM, actives lie on both sides.
Assay [2] concerns Hepatitis C virus NS3 helicase. As to the kind of experiment: HCV NS3 helicase inhibitors, primary screen, biochemical, fluorescence polarization, LOPAC1280 library (AID 687035; in the data active = inhibition above about 37%). The following applies: Purified HCV NS3 helicase, Cy5-dT15 ssDNA binding fluorescence polarization; stronger effect = higher value; concentration not given here.
Assay [3] in a line: Cy5 fluorescence quenching or enhancement artefacts, artefact control for HCV NS3 helicase inhibitor project, biochemical, LOPAC1280 (AID 687037). Conditions: Cy5-DNA-NS3h complex fluorescence interference counterscreen.
Assay [4] is described as follows: sensitizers of A549 cells to miR-34 induction, primary screen, imaging, A549 dox-inducible miR-34, nuclei and caspase counts (AID 1347080;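 active = compounds whose cell count with miR-34 switched on is under 0.7 times the count with it off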). The following applies: A549 miR-34 inducible, Hoechst nuclei count, 48 h.
Assay [5] can be described thus: phospholipid biosynthesis inhibitors in animal cells, primary screen, cell-based, LOPAC library, screen 4 (AID 1347384). The following applies: phospholipid biosynthesis inhibition screen, at 10 µM.
A short description of assay [6]: viability rescue of complex I mutant cybrids, primary screen, cell-based, galactose medium, ATP luminescence (AID 1645843;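 active = z-score of at least 1.8 in each of two replicates, scored against plate mean and spread of sample wells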;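 also: positive z means more ATP and so rescue of galactose-driven cybrid death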). Conditions: complex I mutant cybrid cells, 72 h, stronger effect = higher value.
Assay [7] is described as follows: survival rescue of mitochondrial mutant cells in low glucose, primary screen, MELAS cybrids, Rieske KO mouse fibroblasts, CellTiter-Glo (AID 1508586;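 active = mean z-score across replicates of 1.96 or higher in either the MELAS or the Rieske mutant cell line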;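 also: z relative to plate mean and SD of compound and empty wells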).
Assay [8] addresses ATP-dependent translocase ABCB1 (Homo sapiens) (UniProt P08183). As to the kind of experiment: MDR1 (ABCB1) efflux transporter inhibition, cell-based (AID 377; in the data active = fluorescence slope change above about 50%). Conditions: MDR1-expressing cells, fluorescent substrate accumulation slope; stronger effect = higher value; concentration not given here.
The nature of assay [9]: hESC survival regulators, cell-based (AID 493140).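 Also: cells exposed to compounds for four days before counting.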 The following applies: human embryonic stem cell survival screen; stronger effect = higher value.
Assay [10] in a line: liver-stage malaria parasite growth inhibition, primary screen, cell-based, HepG2, luciferase luminescence, HepG2 viability (AID 624349; in the data active = parasite load remaining mostly below about 12%, no sharp cut-off; inactive = mostly above about 10%;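 also: 100% = mean of DMSO negative control wells on the same plate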). Conditions: P. berghei liver stage in HepG2, luciferase luminescence, concentration not given here; parasite load remaining: stronger effect = lower value; viability: measured here: HepG2 viability without parasites.
For assay [11], the target named is NAD(+) hydrolase SARM1 (Homo sapiens) (UniProt Q6SZW1). As to the kind of experiment: SARM1 TIR NADase inhibitors, cell lysate, NAD-Glo luminescence (AID 1508614;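 active = compound whose remaining NAD level is above about 45 nM, limit read from the data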;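 also: higher remaining NAD means stronger inhibition of SARM1 NADase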). The following applies: SAM-TIR HEK293T lysate NADase, at 1 µM, stronger effect = higher value.
The target in assay [12] is Mitogen-activated protein kinase 7 (Homo sapiens) (UniProt Q13164). As to the kind of experiment: ERK5 transactivation activators in reporter cells, primary screen, cell-based, HTS (AID 1508626;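 active = luciferase signal above three times the same-plate solvent-only control wells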;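 also: luciferase driven by Gal4-ERK5 fusion binding five Gal4 sites before minimal TATA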). Conditions: HeLa Gal4-ERK5 transactivation, 18 h, at 5 µM, stronger effect = higher value.
Where [13] appears, read: stronger effect = lower value, cell number ratio, induced over uninduced.
The mark [14] stands for this setting: measured here: relative caspase fold change +Dox/-Dox.
The mark [15] stands for this setting: measured here: total cells with miR-34 induction, stronger effect = lower value.
Setting [16] is: measured here: total cells without miR-34 induction.
Where [17] appears, read: MELAS cybrid survival, CellTiter-Glo 48 h, stronger effect = higher value.
Setting [18] is: Rieske KO mouse fibroblast survival, CellTiter-Glo 72 h.

Values joined by “and” are separate entries in the source; they are usually repeats but may differ in a detail not shown here. Equal entries are not always repeated. Inconclusive results are not listed. Where a structure was tested more than once in an assay, its records may differ in their call. Active and inactive are the calls of the source. Unless noted, no rule for the calls is given here.

Chain of ATP-dependent translocase ABCB1 (Homo sapiens) (P08183 whole entry, looked up): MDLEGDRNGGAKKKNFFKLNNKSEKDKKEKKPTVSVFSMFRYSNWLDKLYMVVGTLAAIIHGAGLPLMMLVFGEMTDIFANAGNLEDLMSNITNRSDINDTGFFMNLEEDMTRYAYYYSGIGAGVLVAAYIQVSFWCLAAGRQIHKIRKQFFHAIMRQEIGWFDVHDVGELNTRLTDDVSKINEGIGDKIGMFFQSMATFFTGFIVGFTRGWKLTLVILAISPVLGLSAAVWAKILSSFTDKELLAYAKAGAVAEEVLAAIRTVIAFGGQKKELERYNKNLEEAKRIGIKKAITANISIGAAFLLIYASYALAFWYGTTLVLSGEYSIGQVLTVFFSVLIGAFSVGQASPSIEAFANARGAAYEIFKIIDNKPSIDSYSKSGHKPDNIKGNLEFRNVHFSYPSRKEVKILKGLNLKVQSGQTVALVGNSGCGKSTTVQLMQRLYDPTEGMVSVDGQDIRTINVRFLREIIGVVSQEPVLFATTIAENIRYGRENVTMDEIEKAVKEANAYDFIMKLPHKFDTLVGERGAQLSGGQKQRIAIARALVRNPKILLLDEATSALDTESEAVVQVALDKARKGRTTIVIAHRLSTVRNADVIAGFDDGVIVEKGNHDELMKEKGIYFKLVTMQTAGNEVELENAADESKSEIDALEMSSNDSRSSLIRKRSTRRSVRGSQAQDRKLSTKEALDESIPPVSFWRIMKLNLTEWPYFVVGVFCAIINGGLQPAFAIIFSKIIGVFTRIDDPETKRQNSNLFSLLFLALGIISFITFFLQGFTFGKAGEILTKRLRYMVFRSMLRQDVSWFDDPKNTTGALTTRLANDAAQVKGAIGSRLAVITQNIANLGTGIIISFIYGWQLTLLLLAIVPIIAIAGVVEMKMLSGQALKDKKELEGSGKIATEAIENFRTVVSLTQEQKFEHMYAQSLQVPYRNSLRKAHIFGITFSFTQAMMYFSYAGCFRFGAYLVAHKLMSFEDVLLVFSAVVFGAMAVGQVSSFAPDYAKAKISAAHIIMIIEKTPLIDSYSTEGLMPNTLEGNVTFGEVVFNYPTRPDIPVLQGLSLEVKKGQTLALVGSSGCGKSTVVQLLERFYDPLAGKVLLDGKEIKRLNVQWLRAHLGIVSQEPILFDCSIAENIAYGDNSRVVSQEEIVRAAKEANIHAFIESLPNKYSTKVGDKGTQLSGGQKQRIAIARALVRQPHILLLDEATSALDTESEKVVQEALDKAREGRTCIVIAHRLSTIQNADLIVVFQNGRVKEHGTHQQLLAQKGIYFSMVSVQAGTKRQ
Chain of NAD(+) hydrolase SARM1 (Homo sapiens) (Q6SZW1 whole entry, looked up, the tested form may be a part): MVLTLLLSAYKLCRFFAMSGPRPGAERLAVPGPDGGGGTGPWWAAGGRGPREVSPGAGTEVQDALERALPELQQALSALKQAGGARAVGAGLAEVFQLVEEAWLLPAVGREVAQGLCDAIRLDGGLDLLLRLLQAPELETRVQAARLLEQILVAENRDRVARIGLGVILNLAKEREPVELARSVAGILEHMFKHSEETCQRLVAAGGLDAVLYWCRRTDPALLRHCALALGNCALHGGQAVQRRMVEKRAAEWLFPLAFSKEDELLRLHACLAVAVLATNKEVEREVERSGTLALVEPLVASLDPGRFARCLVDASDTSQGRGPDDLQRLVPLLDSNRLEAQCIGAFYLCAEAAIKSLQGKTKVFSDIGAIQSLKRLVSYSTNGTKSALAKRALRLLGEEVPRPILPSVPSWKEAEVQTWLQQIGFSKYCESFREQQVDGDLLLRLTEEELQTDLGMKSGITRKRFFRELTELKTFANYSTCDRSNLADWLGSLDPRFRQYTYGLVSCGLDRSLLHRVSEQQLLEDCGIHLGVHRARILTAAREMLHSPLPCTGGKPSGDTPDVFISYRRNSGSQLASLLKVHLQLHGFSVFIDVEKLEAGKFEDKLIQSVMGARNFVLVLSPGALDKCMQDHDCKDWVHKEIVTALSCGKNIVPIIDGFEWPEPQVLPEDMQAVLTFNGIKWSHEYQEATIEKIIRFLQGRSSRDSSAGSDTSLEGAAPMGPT
Chain of Mitogen-activated protein kinase 7 (Homo sapiens) (Q13164 whole entry, looked up, the tested form may be a part): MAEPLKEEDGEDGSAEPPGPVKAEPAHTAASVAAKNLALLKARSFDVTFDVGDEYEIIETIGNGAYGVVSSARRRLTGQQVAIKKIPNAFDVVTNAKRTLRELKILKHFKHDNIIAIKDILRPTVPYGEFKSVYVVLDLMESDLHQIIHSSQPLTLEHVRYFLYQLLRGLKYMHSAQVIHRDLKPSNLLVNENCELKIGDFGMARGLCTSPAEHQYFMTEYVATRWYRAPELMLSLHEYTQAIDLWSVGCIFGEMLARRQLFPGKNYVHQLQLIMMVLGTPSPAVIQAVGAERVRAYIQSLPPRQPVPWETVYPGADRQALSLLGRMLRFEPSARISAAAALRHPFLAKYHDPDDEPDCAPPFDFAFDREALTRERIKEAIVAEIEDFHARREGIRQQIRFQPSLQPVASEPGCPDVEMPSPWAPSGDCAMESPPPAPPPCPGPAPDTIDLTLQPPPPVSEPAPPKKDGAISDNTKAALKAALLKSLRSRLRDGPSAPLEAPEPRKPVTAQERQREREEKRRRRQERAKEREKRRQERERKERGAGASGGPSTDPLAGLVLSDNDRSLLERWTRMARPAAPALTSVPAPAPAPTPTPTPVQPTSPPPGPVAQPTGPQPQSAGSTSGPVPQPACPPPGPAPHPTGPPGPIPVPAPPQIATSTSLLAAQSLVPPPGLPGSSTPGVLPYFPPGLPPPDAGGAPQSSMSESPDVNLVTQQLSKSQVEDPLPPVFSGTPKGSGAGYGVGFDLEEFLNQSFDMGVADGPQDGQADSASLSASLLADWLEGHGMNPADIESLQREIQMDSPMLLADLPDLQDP

Turning to `NC1CONC1=O` (stereo unspecified), the period change in assay [1] was -0.095 h (inactive). Also, the inhibition in assay [2] is -2% (inactive). Also, the fluorescence ratio (interference) in assay [3] was 1 (inactive). Besides, the fold change in assay [4] (setting [13]) is 1.01 (inactive) and 0.986 (inactive); in assay [4] (setting [14]), 2.01 and 1.56. Further, the cell count was 10700 and 9620 in [4] (setting [15]); 10600 and 9760 in [4] (setting [16]). Moreover, the compound was classed as inactive in assay [5]. Moreover, in [6], the z-score was 0.065 (inactive) and 0.91 (inactive).

As for `CC(N)C1CCC(C(=O)Nc2ccncc2)CC1` (stereo unspecified), the period change in [1] was 0 h (inactive). The inhibition in assay [2] was -1% (inactive). Moreover, the fluorescence ratio (interference) in assay [3] is 1 (inactive). The fold change in [4] (setting [13]) is 0.953 (inactive) and 0.841 (inactive); in assay [4] (setting [14]) it was 1.2 and 0.911. The cell count in assay [4] (setting [15]) is 10100 and 7170; in assay [4] (setting [16]), 10600 and 8530. Besides, the result in assay [5] was inactive. Moreover, the z-score was -0.271 (inactive) in assay [7] (setting [17]), 0.184 in assay [7] (setting [18]) and -0.475 (inactive) in assay [6].

Consider `C[C@]12C=CC(=O)C=C1CC[C@@H]1C2=CC[C@]2(C)[C@@H](C(=O)CN3CCN(c4cc(N5CCCC5)nc(N5CCCC5)n4)CC3)CC[C@@H]12`, for which the period change in [1] is 0.075 h (inactive). In addition, the inhibition in assay [2] was -5% (inactive). Besides, in [3], the fluorescence ratio (interference) was 0.9 (inactive). In addition, the fold change in assay [4] (setting [13]) was 0.983 (inactive) and 1.04 (inactive); in assay [4] (setting [14]), 0.64 and 0.868. The cell count in assay [4] (setting [15]) was 8450 and 5900; in assay [4] (setting [16]), 8600 and 5690. Moreover, the compound was classed as inactive in assay [5]. Moreover, the z-score in assay [6] is 1.27 (inactive).

Regarding `CSC(=N)N`, in assay [1], the period change is -0.11 h (inactive). For the same compound, the inhibition in assay [2] is -4% (inactive). Further, the fluorescence ratio (interference) in assay [3] was 1 (inactive). The fold change was 1 (inactive) and 0.925 (inactive) in assay [4] (setting [13]); 1.64 and 1.46 in assay [4] (setting [14]). For the same compound, the cell count in [4] (setting [15]) was 10600 and 5770; in assay [4] (setting [16]), 10500 and 6230. The call in assay [5] was inactive. For the same compound, the z-score in assay [6] was 0.095 (inactive).

As to `CC(C)(C)c1onc(OCP(=O)(O)O)c1CC(N)C(=O)O` (stereo unspecified), in [1], the period change was -0.03 h (inactive). The inhibition in assay [2] is -3% (inactive). Further, the fluorescence ratio (interference) in [3] is 0.9 (inactive) and 1 (inactive). Also, the fold change in assay [4] (setting [13]) is 1.04 (inactive) and 0.947 (inactive); in assay [4] (setting [14]), 1.07 and 1.18. For the same compound, the cell count in [4] (setting [15]) is 10900 and 10600; in assay [4] (setting [16]), 10500 and 11200. Besides, the compound was classed as inactive in [5]. The z-score in assay [6] was 0.82 (inactive) and 0.145 (inactive).

In the case of `C[C@@H]1NC(=O)NC1=O`, the fluorescence slope change in assay [8] was 57.7% (active). Also, in [9], the survival is 3.92 (inactive). For the same compound, the parasite load remaining in assay [10] was 81.4% (inactive) and 66.6% (inactive). Besides, the viability in assay [10] was 97.9% and 95.3%. Moreover, the fold change is 0.891 (inactive) and 0.879 (inactive) in [4] (setting [13]); 1.07 and 1.01 in assay [4] (setting [14]). In addition, the cell count is 8770 and 8800 in assay [4] (setting [15]); 9840 and 10000 in [4] (setting [16]). For the same compound, the figures for the z-score in [7] (setting [17]) and in [7] (setting [18]) were 0.462 (inactive) and -0.44, respectively.

As for `CC1c2cccc(O)c2C(O)=C2C(=O)[C@]3(O)C(O)=C(C(N)=O)C(=O)C(N(C)C)[C@@H]3C(O)[C@@H]21` (stereo partly specified), the fold change in assay [4] (setting [13]) is 0.722 (inactive) and 0.743 (inactive) and 0.957 (inactive); in assay [4] (setting [14]), 1.04 and 0.719 and 0.385. Besides, the cell count in assay [4] (setting [15]) is 5360 and 5020 and 8780; in [4] (setting [16]), 7420 and 6760 and 9180. The z-score in [7] (setting [17]) is 4.12 (active) and 3.16 (active) and -0.469 (inactive); in [7] (setting [18]), 5.71 and 4.93 and -0.551.

Take `NC(=O)c1cc[n+](CC2=C(C(=O)O)N3C(=O)[C@@H](NC(=O)[C@@H](c4ccccc4)S(=O)(=O)[O-])[C@H]3SC2)cc1`: the period change in [1] is -0.015 h (inactive). Moreover, the survival in [9] was 7.17 (inactive). Further, the parasite load remaining in assay [10] is 79.7% (inactive). The viability in assay [10] came to 103%. Also, the inhibition in assay [2] was 4% (inactive). Besides, the fluorescence ratio (interference) in [3] was 1 (inactive). Also, the fold change in [4] (setting [13]) was 1.02 (inactive) and 0.887 (inactive); in assay [4] (setting [14]) it was 2.31 and 1.36. The cell count in assay [4] (setting [15]) is 10400 and 9300; in assay [4] (setting [16]), 10200 and 10500. For the same compound, the results for the z-score in assay [7] (setting [17]), in assay [7] (setting [18]) and in [6] were 0.659 (inactive), -0.267 and -0.05 (inactive), respectively. Also, in [11], the remaining NAD is 10 nM (inactive). For the same compound, the luciferase signal in [12] is 36 AU (inactive).

For the compound `CCCCCC(O)CCCC(=O)O` (stereo unspecified), the period change in assay [1] is -0.17 h (inactive). The inhibition in assay [2] was -4% (inactive). In [3], the fluorescence ratio (interference) was 1 (inactive). For the same compound, the fold change was 0.96 (inactive) and 0.942 (inactive) in [4] (setting [13]); 0.791 and 1.2 in [4] (setting [14]). The cell count is 9800 and 6140 in assay [4] (setting [15]); 10200 and 6510 in [4] (setting [16]). In addition, in assay [5], the result was inactive. Further, the z-score in assay [6] is 0.165 (inactive).

`O=C(c1ccc(OCCCc2cnc[nH]2)cc1)C1CC1`: the inhibition in assay [2] is -3% (inactive). For the same compound, in assay [3], the fluorescence ratio (interference) was 1 (inactive). Also, the fold change is 0.955 (inactive) and 1.01 (inactive) in assay [4] (setting [13]); 1.12 and 0.82 in assay [4] (setting [14]). The cell count is 9150 and 7760 in assay [4] (setting [15]); 9580 and 7660 in assay [4] (setting [16]). In addition, the outcome in assay [5] was inactive. Also, the z-score in [7] (setting [17]) was -0.324 (inactive); in [7] (setting [18]), -0.0656; in [6], -1.01 (inactive).

With `CO/N=C(\C(=O)N[C@@H]1C(=O)N2C(C(=O)O)=C(COC(C)=O)CS[C@H]12)c1csc(N)n1` (stereo in doubt), the fluorescence slope change in assay [8] is 81.1% (active). In addition, in [1], the period change was -0.095 h (inactive). Besides, the survival in assay [9] was 16.2 (inactive). Further, the parasite load remaining in [10] was 35.6% (inactive) and 93.3% (inactive). In addition, in [10], the viability is 65.7% and 139%. The fold change was 1.01 (inactive) and 0.948 (inactive) in assay [4] (setting [13]); 2.06 and 1.21 in assay [4] (setting [14]). For the same compound, the cell count was 10500 and 9330 in [4] (setting [15]); 10300 and 9840 in assay [4] (setting [16]). Further, the z-score is 0.18 (inactive) in [7] (setting [17]), -0.136 in assay [7] (setting [18]) and 0.04 (inactive) in assay [6]. Further, in assay [11], the remaining NAD is 10 nM (inactive). Also, in [12], the luciferase signal is 152 AU (inactive).
